Pol kappa inh – qHTS for Inhibitors of Polymerase Kappa; DNA polymerase kappa (Homo sapiens), Q9UBT6; purified Pol kappa, fluorescent DNA synthesis assay, 10 min; Potency, µM (doses to about 107 µM), for inactives: at the top dose activity, negative = inhibition, usual class: inhibitors; 400,000 compounds, 0.53% hits; further: on the % scale 0 is the no-effect control and ±100 the full control effect
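10 nM Pol kappa preincubated 15 min at room temperature with compounds, then reaction started with substrate at 50 nM final. Fluorescence read kinetically at 0 and 10 min; buffer-only wells served as negative control.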
Pol beta inh – qHTS Assay for Inhibitors of DNA Polymerase Beta; P06746; Pol beta primer extension/strand displacement, fluorescence kinetic; Potency, µM (doses to about 114 µM), inactives show at the top dose activity change, negative = inhibition, usual class: inhibitors; 340,000 compounds, 1.3% hits; AID 485314, 2010; further: on the % scale 0 is the no-effect control and ±100 the full control effect
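Preincubation: enzyme (10 nM) with compound, 15 min, RT. Reaction: substrate added to 50 nM final. Reads: 0 and 10 min. Analysis: normalized, Hill fit.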
POLI inh – qHTS for Inhibitors of Polymerase Iota. DNA polymerase iota (Homo sapiens), Q9UNA4. Pol iota fluorescent replication assay, 10 min. Potency, µM (doses to about 115 µM), for inactives: at the highest dose activity, negative = inhibition, most hits filed as inhibitors. 390,000 compounds, 1% hits. AID 588590, 2011
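Fluorescent replication assay read twice, at 0 min and 10 min after adding 50 nM (final) substrate. Enzyme (10 nM) and compounds were first incubated 15 min at room temperature; enzyme-free buffer wells were negative controls.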
TDP1 inh – qHTS Assay for Inhibitors of Tyrosyl-DNA Phosphodiesterase (TDP1) | Tyrosyl-DNA phosphodiesterase 1 (Homo sapiens), Q9NUW8 | recombinant TDP1, AlphaScreen DNA substrate cleavage | Potency, µM (top dose mostly 130 µM), inactives show at the top dose activity change, negative = inhibition, most hits filed as inhibitors | 350,000 compounds, 0.28% hits | AID 485290, 2010; further: on the % scale 0 is the no-effect control and ±100 the full control effect; nearly all actives have a fitted effect of over 40% in size
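Here, a 5' biotin and 3' phosphotyrosine-FITC DNA oligonucleotide reports Tdp1 activity: intact substrate bridges AlphaScreen beads, while cleavage leaves a 3' phosphate and drops signal. All incubations at room temperature.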
Pol eta inh – qHTS for Inhibitors of Polymerase Eta | recombinant Pol eta, fluorescent DNA replication assay | 390,000 compounds, 1.2% hits | AID 588591, 2011 | DNA polymerase eta (Homo sapiens), Q9Y253 | Potency, µM (highest dose often 114 µM), for the others: at the top dose activity change, negative = inhibition, hits mostly inhibitors; further: on the % scale 0 is the no-effect control and ±100 the full control effect
Target sequence (Q9Y253 whole entry, looked up): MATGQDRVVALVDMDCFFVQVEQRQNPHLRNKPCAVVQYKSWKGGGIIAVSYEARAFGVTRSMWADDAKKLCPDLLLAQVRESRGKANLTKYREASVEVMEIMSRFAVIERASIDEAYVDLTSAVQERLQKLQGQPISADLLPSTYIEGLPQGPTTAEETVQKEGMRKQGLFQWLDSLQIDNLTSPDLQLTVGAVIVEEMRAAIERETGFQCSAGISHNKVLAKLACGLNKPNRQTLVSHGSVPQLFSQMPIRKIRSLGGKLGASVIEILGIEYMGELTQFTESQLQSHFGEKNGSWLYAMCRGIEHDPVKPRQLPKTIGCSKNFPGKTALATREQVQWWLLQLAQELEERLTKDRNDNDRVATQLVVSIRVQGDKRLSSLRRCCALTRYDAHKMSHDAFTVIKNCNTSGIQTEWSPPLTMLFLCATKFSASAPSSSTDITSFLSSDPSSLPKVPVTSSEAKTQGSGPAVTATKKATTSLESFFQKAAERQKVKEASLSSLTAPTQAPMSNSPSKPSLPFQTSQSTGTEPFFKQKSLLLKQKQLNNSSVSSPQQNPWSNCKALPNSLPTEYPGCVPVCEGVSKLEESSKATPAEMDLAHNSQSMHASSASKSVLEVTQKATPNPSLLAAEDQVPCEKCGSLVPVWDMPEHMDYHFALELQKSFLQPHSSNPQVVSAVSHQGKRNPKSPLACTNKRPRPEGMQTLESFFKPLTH
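Fluorescent replication assay: 50 nM final substrate added after a 15 min room-temperature compound preincubation with 10 nM enzyme. Signal taken at 0 min and again at 10 min.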
* hit, by the source's call; ? = inconclusive; / = not tested or not shown; [ ] = remark or other dose. Shown are actives, neighbours in structure and some others; about 2.4% of the full set was active somewhere. The call rests on the fitted dose curve; in most records, active means well fitted curve in the direction sought with a large enough effect; inconclusive means small, poorly fitted or top-dose-only effect, or another doubt; inactive means no such curve, though single readings can be large; an effect the other way counts as inactive or inconclusive. Potency means the concentration at half of the fitted maximal effect.

SMILES	Pol kappa inh	Pol beta inh	POLI inh	TDP1 inh	Pol eta inh
COc1ccc2c(C)c(CC(=O)NCc3ccccc3Cl)c(=O)oc2c1OC	-14%	45µM*	-7%	2%	-1%
Cc1ccc(C(c2c(C)[nH][nH]c2=O)c2c(C)[nH][nH]c2=O)cc1	-20%	3%	93%	/	0%
CSc1cccc(NC(=O)C2CCCN(C(=O)c3cnn(-c4ccc(F)cc4)c3-n3cccc3)C2)c1 (stereo not drawn)	-6%[60.1 µM]	-28%	-10%	6%	-20%
CN(CC(=O)Nc1ccccc1Cl)C(=O)COC(=O)c1ccc([N+](=O)[O-])s1	-13%	/	?	1%	79µM*
O=C(O)CC1CC(c2ccccc2)=NO1 (stereo not drawn)	-14%[60.1 µM]	/	/	/	/
O=C(CSc1nc2cc(Cl)ccc2s1)NC(=O)NCc1ccco1	?	45µM*	19%	-3%	35µM*
CSCC[C@H](NC(=O)[C@H](Cc1ccc(OS(=O)(=O)O)cc1)NC(=O)[C@@H](N)CC(=O)O)C(=O)NCC(=O)N[C@@H](Cc1c[nH]c2ccccc12)C(=O)N[C@@H](CCSC)C(=O)N[C@@H](CC(=O)O)C(=O)N[C@@H](Cc1ccccc1)C(N)=O	7%[60.1 µM]	/	/	11%	/
O=S(=O)(Nc1nc2ccc(S(=O)(=O)N3CCCC3)cc2s1)c1ccc(F)cc1	-28%	-2%	?	5%	89µM*
NC(=O)c1ccc(NC(=O)Cc2cccs2)cc1	?	40µM*	?	0%	50µM*
CC(C)C(NS(=O)(=O)c1ccccc1)C(=O)NC1CCCC1 (stereo not drawn)	10%	56%	?	1%	-2%
Cc1ccc(-n2nc3cc(C)c(N)cc3n2)cc1	-9%	46%	1%	-1%	-7%
CCS(=O)(=O)N1CCc2cc(C(=O)Nc3cccc(NC(C)=O)c3)ccc21	-1%	-1%	3%	6%	2%
Cc1c(Cl)cnc(NC(=O)COC(=O)C(NC(=O)c2ccco2)C(C)C)c1Cl (stereo not drawn)	-4%	45µM*	?	-5%	89µM*
Cc1sc2ncnc(NCc3ccco3)c2c1C	-28%	45µM*	?	/	?
Cc1ccc(S(=O)(=O)N2CCC(C(=O)OC3CCOC3=O)CC2)cc1C (stereo not drawn)	-2%	/	43%	-5%	-11%
Cn1c2ccccc2c(=O)c2cc(C#CC3(O)CCCCC3)ccc21	8%	?	22%	/	-4%
O=C1C(=O)C(c2cc(O)c(O)c(O)c2)Oc2cc(O)cc(O)c21 (stereo not drawn)	1.3µM*	/	1.4µM*	/	/
CC(C)c1ccc(/C=C2\SC(=S)N(CCC(=O)NCCCn3ccnc3)C2=O)cc1	?	40µM*	-28%	-12%	-17%
CC(C)NS(=O)(=O)c1ccc(OCC(=O)N2CCN(c3cccc(Cl)c3)CC2)cc1	-13%	3%	-8%	-6%	-12%
O=C(COC(=O)c1ccc(Cl)nc1)Nc1ncc(Cl)cc1Cl	-10%	?	87%	-8%	35µM*
Cn1nnnc1SCCCNCc1ccccc1OCc1ccc(F)cc1	-14%	27%	4%	-4%	-24%
NC(=O)C[C@H]1NC(=O)[C@H](CCC(=O)O)NC(=O)c2cc([N+](=O)[O-])cc(I)c2NCCC[C@@H](C(N)=O)NC1=O	?	15%	?	3%	35µM*
CCCCOC(=O)CSC1=C(C#N)C(c2ccccc2OCC)C(C#N)C(=O)N1 (stereo not drawn)	-38%	12%	79µM*	6%	-15%
COc1ccc(-n2nc(C(=O)NCC(=O)Nc3cccc(Cl)c3)c3ccccc3c2=O)cc1OC	3%	25µM*	48%	-4%	?
O=C(N/N=C/c1cccc([N+](=O)[O-])c1)c1ccc(Br)cc1	?	-29%	?	0%	-16%
COc1ccc(N=C2S/C(=C\c3ccco3)C(=O)N2CC(C)C)cc1	-2%	79µM*	-3%	4%	-10%
C=CC(C)(C)c1[nH]c2ccccc2c1C1=C(O)C(=O)C(c2c[nH]c3c(CC=C(C)C)cccc23)=C(O)C1=O	1.4µM*	/	/	?	/
COc1ccc(C2Nc3ccccc3C(=O)N2Cc2ccccc2)cc1COc1ccccc1OC (stereo not drawn)	/	/	/	3%	/
O=C(Nc1ccc(N2CCOCC2)c(S(=O)(=O)Nc2ccc(Cl)cc2)c1)c1cnccn1	-5%	-1%	11%	3%	?

Screening results deposited in PubChem BioAssay by National Center for Advancing Translational Sciences (NCATS).
